Positions count from the first letter of the chain named. In all, about 24,000 sequences were measured (“enrichment r”: median about 0.99, highest 2% from about 3.7 on). The entries come from a sample that favours the highest values as a whole.

Among the data in PMC12136788 are binding signal values, retold here.

The chains are these.
T1: UNK ZnF1-3 (human, UniProt Q9C0B0 31-174)
T1 sequence: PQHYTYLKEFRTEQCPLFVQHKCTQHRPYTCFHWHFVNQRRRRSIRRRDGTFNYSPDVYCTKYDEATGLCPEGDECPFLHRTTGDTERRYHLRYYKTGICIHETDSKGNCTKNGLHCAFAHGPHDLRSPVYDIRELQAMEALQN

B1: chr15:78454051:78454052:+_ENSG00000166411_ENST00000558554|hu_mus|FALSE|FALSE (ssRNA)
RNA: GGGAGUUCUACAGUCCGACGAUCAUGCUCAAUUCCACUGUAUUCUCCUUCCGUGUUCUCUCGGAUGGUGACGAUAUUUACAUCCGUGUAAGGGGUUUUAUAACCUUCAAUUGAGACACAUGGCCGGACAUUGGCAUAAAGGUCCAACAGAGGAUUGAGCAUCA
B2: chr11:93987321:93987322:+_ENSMUSG00000020859_ENSMUST00000103168|mus_mus|motif|central (ssRNA)
RNA: GGGAGUUCUACAGUCCGACGAUCUACAAAGUUACAUUCCGAACCCCAGGGAUUCCAUAAUAGAAAUAAAUACUGAAAUAACGGCAUUGCUAAAUGAGCUUUUUACGCAUAGAAAUGAAGCCGUGGCCUCUAAAGACAGCAAAUCAACAGAGGAUUGAGCAUCA
B3: chr14:73742652:73742653:-_ENSG00000133961_ENST00000557597|hu_mus|FALSE|FALSE (ssRNA)
RNA: GGGAGUUCUACAGUCCGACGAUCCUAACCCGCUCACUUUUGGCAAGAUUACUUACAACUCAUACUUUUUAAUAUUGAGAACUAUUUAAAAUAUUCUAGGUGCAUAAAAAUAAAGAUUUUGGCUUUUUGAUAUAUAUAUAUAUACAACAGAGGAUUGAGCAUCA
B4: chr10:122431106:122431107:-_ENSMUSG00000034602_ENSMUST00000073792|mus_mus|FALSE|FALSE (ssRNA)
RNA: GGGAGUUCUACAGUCCGACGAUCAAUAUUUUCAAAAUGUUGCCACUCUUACUAUUUUGAUACUUUAUCAGUGAUAGUCCUAUUCUUUAAUUCACAAGUGAGUAUAUCAAAAUAUAAAAAAUACACGGCUUGAGUCAUUUUUUUCAACAGAGGAUUGAGCAUCA
B5: chr17:65740002:65740003:+_ENSG00000130935_ENST00000581375|hu_hu|hu_hu_hu_mus_False|68_98 (ssRNA)
RNA: GGGAGUUCUACAGUCCGACGAUCAACAAAUCUUUCUCUGGAUGAAGAACAGGAAGAUUCAUAUUAACUUUAUAAAAUAUCCAUCAAGUUAGGUGUGGUGGCCACACCUUUACUCCCAGCACUUUGGGAGGUGGAUCUCUGAGUCAACAGAGGAUUGAGCAUCA
B6: chr14:73742652:73742653:-_ENSG00000133961_ENST00000557597|hu_hu|motif|central (ssRNA)
RNA: GGGAGUUCUACAGUCCGACGAUCCCCCUUUACCUUUGGCAAGAUUACUUACAACUCAUACAACUUCUUAAUAUCUGAGAACGGUUUAAAAUAUUCUAAAUGCAUAAAAAUAAAGAUUUUGGCUUUUGAUAUAUAUAAUAUUUACAACAGAGGAUUGAGCAUCA
B7: chr6:135286264:135286265:-_ENSG00000112339_ENST00000367826|hu_hu|FALSE|FALSE (ssRNA)
RNA: GGGAGUUCUACAGUCCGACGAUCUUUGCCAGUUGGCAACUUAGAAUUUUUGCAGAGGUGAUUAUUAAUACUUCUUUGCAGCUAAUUUUAGCUUUAAUUUUUCUCUCUCAUCUAAAAACAUAUCAAUUGCACAUUGUUCCUUUGCAACAGAGGAUUGAGCAUCA
B8: chr12:39756943:39756944:-_ENSG00000139116_ENST00000544797|hu_mus|hu_hu_hu_mus_False|48_78 (ssRNA)
RNA: GGGAGUUCUACAGUCCGACGAUCGGUUUGGCUGUUACCCCCAAGGGAAUCCUGCAAUAGUCUUGUUAGCUUAGAGUCUCUGUAAGGGACAUGUGUGGCUCUCUUGCUCUUGUCCCCCAAGGCGCUGAUUACAUUCCCAAGAGCCAACAGAGGAUUGAGCAUCA
B9: chr4:140309118:140309119:+_ENSG00000164134_ENST00000296543|hu_mus|FALSE|FALSE (ssRNA)
RNA: GGGAGUUCUACAGUCCGACGAUCGUAUCCAGGAGGCAUGAAAGCCAAAGCAUAAGGGAAAAGCUUAUGACAACUUGCUCUGUAGGCUUCGGCAGCUUCUUUACAGUCUCCUAGGCUACCAUCACACAAGGCUUCCAACACCUCCAACAGAGGAUUGAGCAUCA
B10: chr3:10015032:10015033:+_ENSMUSG00000027533_ENSMUST00000029046|mus_mus|mus_mus_mus_hu_True|1_58 (ssRNA)
RNA: GGGAGUUCUACAGUCCGACGAUCGUUUUUACCAUCACAAGUGAUGAUACAAUCUGGCUUGGCCAUUGCGCCCAUUUUCCUAAGAGCUAUUCCCACUCCUAGCUCCUUCAUGUAUUCAUCAAAGCCUUUGCUGUCCAUCAGGCGCAACAGAGGAUUGAGCAUCA
B11: 64658990_64660614_189_3pUTR_ENSMUSG00000024083_ENSMUST00000024889|mouse|control|control (ssRNA)
RNA: GGGAGUUCUACAGUCCGACGAUCAUCCAAUGAACUGGAACCUGAGGUGUUCUCCUUUGGAACAUCGUCUAGUUCCAACACUUCAUAGUCAUCACCAGCCCGACCCAAGCUUCUUUCAUGCCUGGUCAUACAUGGCUUAAAACUCAACAGAGGAUUGAGCAUCA
B12: 104713310_104714935_678_CDS_ENSG00000198431_ENST00000397736|human|control|control (ssRNA)
RNA: GGGAGUUCUACAGUCCGACGAUCAGCGACAUAGGAUGCUCCAACAACCAGGGUCUUACCCGGGCAGUAAGGCAAGGAGAAAAGAUCAUCACUGCUGAUGCAGUAUUCUUUGUCACCAGGGAUGCCCAAGUAACGUGGUCUUUCCAACAGAGGAUUGAGCAUCA
B13: chr11:4127340:4127341:+_ENSG00000167325_ENST00000300738|hu_mus|hu_hu_hu_mus_False|28_88 (ssRNA)
RNA: GGGAGUUCUACAGUCCGACGAUCGGCAUAGUCAGGGUGCUUCGUGGUCAAGGUUGCGGCUGUCUCAGCAGCCAGGGUGUCCAGUUCCACUGUGGUGACCCCACUAUACAAGCCUUGGAUUACUUUCAUGGUGAUCUGAGCAGGCAACAGAGGAUUGAGCAUCA
B14: 82880966_82885890_579_3pUTR_ENSMUSG00000000627_ENSMUST00000000641|mouse|control|control (ssRNA)
RNA: GGGAGUUCUACAGUCCGACGAUCGCUGGAAACUGGACACAUCAAUAACCCCGCACUUCGGAUCAAAAGCGAAGGUGCCACACGUGAGGAGGUGAGAGGCAUUGGCAAUGGCGAGAAUCUGGAUAAAAUUGUGACAUUCGUCCUCAACAGAGGAUUGAGCAUCA
B15: chr7:74146866:74146867:+_ENSG00000077809_ENST00000416070|hu_hu|motif|central (ssRNA)
RNA: GGGAGUUCUACAGUCCGACGAUCUUCCUUUGCAAGUAAUAUCCUCUCCAGGCGAGGAAUUCCGUAAGUAGAUGGCCUUCGGAAAGGAAUUCCUUCAGGAAGUCCUUCUACAUAAAGAUCUUCAACAUGAGACUGGAAAAGAGGCAACAGAGGAUUGAGCAUCA
B16: chr3:142455422:142455423:-_ENSMUSG00000004591_ENSMUST00000043812|mus_mus|motif|central (ssRNA)
RNA: GGGAGUUCUACAGUCCGACGAUCGGGAGAACAACAGAGUGACAGCCUAGGAGAAAAAAGGGAAAAACAAAACAAAAAUCGGAUAAAAUUCCAGCCCAGUGAAGAUCAUGAUUUGCAAACAGGCAUAUGGUAAGAGCGAUACAACAACAGAGGAUUGAGCAUCA
B17: chr3:142455422:142455423:-_ENSMUSG00000004591_ENSMUST00000043812|mus_mus|FALSE|FALSE (ssRNA)
RNA: B16 RNA with G80U, G81A
B18: 21140421_21141420_1149_CDS_ENSG00000141458_ENST00000269228|human|control|control (ssRNA)
RNA: GGGAGUUCUACAGUCCGACGAUCCUCCAUCCCAUGGACUGGAAAAUCUGAAAACACAGGAGUGAUGGUAAAAGGUGCCUGUCCAUUGUCCUUAUUGAACAUGUAUUCAAUCCAGUUGGUGGCAUUACAGGCGUCAGCGUCCUUCAACAGAGGAUUGAGCAUCA
B19: chr16:94690093:94690094:+_ENSMUSG00000040785_ENSMUST00000117648|mus_hu|mus_mus_mus_hu_True|68_98 (ssRNA)
RNA: GGGAGUUCUACAGUCCGACGAUCGGGCUGGGAUGACAGCAGACAGCCCUCGAUUCCAGGGGGAAAAAAAAAUAGCCGAUACUAAUUAAAAAGUGUUAAUGAUUUUUGAAAAUCAGAUUACAUCUAUAAAAGAUGAAAAGCAAACAACAGAGGAUUGAGCAUCA
B20: 65373527_65373647_4270_3pUTR_ENSMUSG00000024589_ENSMUST00000163516|mouse|control|control (ssRNA)
RNA: GGGAGUUCUACAGUCCGACGAUCAGGGAGGCAGGAGCAAUCGCCACGAGUGAUAUUCGUGAAAAAAAAAAAAAAAAUGGAAACAAAACCAGAUGUGACCUCCAUAAAGUGCCUUCAGAAGGGACGCAGAUACAGCAAAGGAAGCAACAGAGGAUUGAGCAUCA
B21: chr14:49642940:49642941:-_ENSMUSG00000061244_ENSMUST00000162175|mus_mus|motif|central (ssRNA)
RNA: GGGAGUUCUACAGUCCGACGAUCUAAAGCAUAAUCAAUAUGCUCAAUACAUAAAAAUUCCACAAGAAUGGUAAAAAUUCGGAAGGCAUUCCUUGGUAAAUCAGAAGGAUCAGAAAGCCUAUGACAUCUUUCAAAGGCUUGUUUCAACAGAGGAUUGAGCAUCA

The target in this experiment is T1, UNK ZnF1-3. Nature of the experiment: nsRBNS (natural sequence RNA bind-n-seq); RBNS binding buffer (assumed for nsRBNS): 25 mM Tris pH 7.5, 150 mM KCl, 3 mM MgCl2, 0.01% Triton X-100, 500 ug/ml BSA, 20 U/ml SUPERase-In, 4 C; UNK is unkempt and MSI1 is Musashi-1; names of the RNAs are library labels; protein concentration not given here; high values mean tight binding.
B1 returned a binding signal of 0.781 enrichment R.
Consider B2, for which the binding signal is 1.35 enrichment R.
In turn, B3 came in with a binding signal of 6.08 enrichment R.
The molecule B4 came in with a binding signal of 0.965 enrichment R.
The same measure for B5: 1.02 enrichment R; for B6: 3.97 enrichment R; for B7: 0.804 enrichment R.
With B8, the binding signal is 0.772 enrichment R.
Regarding B9, the binding signal was 0.414 enrichment R.
The same measure for B10: 0.728 enrichment R; for B11: 0.333 enrichment R; for B12: 1.69 enrichment R.
Consider B13, for which the binding signal amounted to 0.876 enrichment R.
As to B14, the binding signal was found to be 2.22 enrichment R.
In turn, B15 showed a binding signal of 0.729 enrichment R.
In the case of B16, the binding signal stood at 5.45 enrichment R.
As for B17, the binding signal is 4.59 enrichment R.
B18 showed a binding signal of 0.935 enrichment R.
As for B19, the binding signal is 3.34 enrichment R.
B20 had a binding signal of 6.96 enrichment R.
Molecule B21 registered a binding signal of 0.426 enrichment R.
